Measured values reported in PubChem BioAssay AID1259309 (ICCB-Longwood Screening Facility, Harvard Medical School, 2017).
In all, about 330,000 compounds went through this assay and about 1,800 (0.55%) were called active. No stated cut-off is given here; in the data, active means growth inhibition above about 68%; inactive means the rest. Shown is part of a subset that was picked to be rich in actives.

assay: growth inhibition of ugtP-null S. aureus, primary screen, RN4220 ugtP deletion, OD600 (AID 1259309); settings: 16 h, active compounds read high;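 further: plate controls were untreated wells for no effect and antibiotic for full effect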

With CCCCC(O)(CCCC)C(=O)NN=C(C)c1ccc(Cl)cc1 as the molecule, how does the growth inhibition read?
The growth inhibition was -3.08% (inactive).

Which growth inhibition does the source give for O=C(Nc1nnc(C2COc3ccccc3O2)o1)c1ccc(F)cc1 (stereo unspecified) here?
Its growth inhibition is 90.2% (active).

For CCOC(=O)c1c(NC(=O)C(C)Sc2c[nH]c3ccccc23)sc2c1CCC2 (stereo unspecified), which growth inhibition is on record?
The growth inhibition was 25.3% (inactive).

With Cc1cc(C=NNC(=O)c2ccccn2)c(C)n1-c1cccc([N+](=O)[O-])c1 as the molecule, how does the growth inhibition read?
Its growth inhibition is 6.51% (inactive).

For O=C(CON=Cc1c(Cl)cccc1Cl)NNC(=O)c1cccc(Cl)c1, which growth inhibition is on record?
The growth inhibition was 2.89% (inactive).

Which growth inhibition does the source give for N#CC1=C(SCc2ccccc2)NC(=O)C(C#N)C12CCCC2 (stereo unspecified) here?
Its growth inhibition is -2.16% (inactive).

For CSc1ccc(C2=CC(=O)CC(c3ccc(F)cc3)C2)cc1 (stereo unspecified), which growth inhibition is on record?
Its growth inhibition is -1.01% (inactive).

Which growth inhibition does the source give for CC1CN(C(=S)Nc2ccccc2F)CC(C)O1 (stereo unspecified) here?
Its growth inhibition is 2.47% (inactive).

For CCOC(=O)C1(CCOc2ccccc2)CCN(Cc2cc(OC)c(O)cc2Cl)CC1, which growth inhibition is on record?
Its growth inhibition is 4.94% (inactive).

Which growth inhibition does the source give for COc1ccc(C=NNC(=O)c2ccccc2OC)cc1COc1ccccc1[N+](=O)[O-] here?
Its growth inhibition is 4.98% (inactive).

Which growth inhibition does the source give for CCC(=O)N(C)CCc1cc2c(c(OC)c1C=NNC(=O)c1ccccc1O)OCO2 here?
Its growth inhibition is 9.87% (inactive).

Which growth inhibition does the source give for Cc1cc(C(=O)CCl)c(C)n1CC1COc2ccccc2O1 (stereo unspecified) here?
The growth inhibition was 90.8% (active).

For COc1ccc(NC(=O)/C(Cl)=C(/Cl)S(=O)Cc2ccc(C)cc2)cn1 (stereo unspecified), which growth inhibition is on record?
The growth inhibition was 99.4% (active).

For COc1ccc(Cl)cc1NC(=O)CN(C)C(=O)CCCc1c[nH]c2ccccc12, which growth inhibition is on record?
The growth inhibition was 98.4% (active).

With O=C(CC(O)(C(F)(F)F)C(F)(F)F)Nc1ccc(Cl)c(Cl)c1 as the molecule, how does the growth inhibition read?
The growth inhibition was 100% (active).

For CCC1=C2CCC3C(=O)N(C)C(=O)C3C2[C@@]2(Cc3ccccc3)C(=NCCOC)OC(=O)N2C1=O (stereo partly specified), which growth inhibition is on record?
Its growth inhibition is -1.76% (inactive).

Which growth inhibition does the source give for S=c1[nH]nc(-c2cccc(Cl)c2)n1N=Cc1ccc(-c2ccccc2Br)o1 here?
Its growth inhibition is 27.2% (inactive).

With O=C(Oc1ccc(C=NNc2ccccc2)cc1)c1ccccc1 as the molecule, how does the growth inhibition read?
The growth inhibition was -8.03% (inactive).

For CC1CCCC(C)N1N=Cc1ccc([N+](=O)[O-])cc1 (stereo unspecified), which growth inhibition is on record?
Its growth inhibition is 18% (inactive).

With Cc1[nH]n(-c2cccc(Cl)c2)c(=O)c1-c1ccc(Cl)cc1 as the molecule, how does the growth inhibition read?
Its growth inhibition is 87.7% (active).

For O=C(NC(=S)Nc1ccc(S(=O)(=O)Nc2ncccn2)cc1)c1cccc(Br)c1, which growth inhibition is on record?
Its growth inhibition is -8.14% (inactive).

Which growth inhibition does the source give for COc1ccccc1C(=O)NCC(=O)OCC(=O)Nc1nnc(-c2ccccc2)o1 here?
Its growth inhibition is -1.67% (inactive).

With COC(=O)C1=C(C(=O)OC)C2N(C)c3ccccc3[C@@]23CC(CO)N(C(=O)c2cccs2)C3=N1 (stereo partly specified) as the molecule, how does the growth inhibition read?
The growth inhibition was 3.42% (inactive).

Which growth inhibition does the source give for Cc1cc(Nc2ccc(Br)cc2)nc2ccccc12 here?
Its growth inhibition is 84.1% (active).

With CN1CCN(c2nc(Nc3ccc(O)cc3)nc3ccccc23)CC1 as the molecule, how does the growth inhibition read?
The growth inhibition was -7.09% (inactive).

With O=C(NN=C/C=C/c1ccco1)c1cccnc1 as the molecule, how does the growth inhibition read?
Its growth inhibition is -1.13% (inactive).

With COc1ccc(C2NC(=O)c3ccccc3N2)cc1 (stereo unspecified) as the molecule, how does the growth inhibition read?
Its growth inhibition is 6.04% (inactive).

Which growth inhibition does the source give for COc1cc(C(=O)NN=Cc2cn(Cc3cccc(F)c3)c3ccccc23)ccc1O here?
The growth inhibition was -6.8% (inactive).

With COc1ccc2c(c1)C(=O)CC(c1ccccc1)O2 (stereo unspecified) as the molecule, how does the growth inhibition read?
Its growth inhibition is 6.73% (inactive).

With Cc1ccc(S(=O)(=O)N=Cc2ccco2)cc1 as the molecule, how does the growth inhibition read?
The growth inhibition was 4.28% (inactive).

Which growth inhibition does the source give for CON=Cc1cc(C(=O)c2ccc(Cl)cc2Cl)cn1C here?
Its growth inhibition is -4.32% (inactive).

With COc1ccc(C(=O)Nc2ccccc2C(=O)NN=Cc2ccccc2OC)cc1 as the molecule, how does the growth inhibition read?
The growth inhibition was 10.4% (inactive).

Which growth inhibition does the source give for O=c1ccnc(Nc2ccc(Cl)cc2)[nH]1 here?
The growth inhibition was -0.107% (inactive).

With COc1ccc(/C=C\C(=O)Oc2cccc(C=NNC(=O)Cc3ccc(OC)c(OC)c3)c2)cc1 as the molecule, how does the growth inhibition read?
Its growth inhibition is 28.2% (inactive).

For O=S(=O)(c1ccccc1)c1nc(-c2ccccc2)oc1NCCCN1CCOCC1, which growth inhibition is on record?
The growth inhibition was 2.69% (inactive).

With O=C(Nc1ccccc1)C1CC=CC2CCN(Cc3ccc(Cl)c(Cl)c3)C(=O)C21 (stereo unspecified) as the molecule, how does the growth inhibition read?
Its growth inhibition is 2.24% (inactive).

With Nc1nonc1-n1nnc(C(=O)NN=Cc2ccc(Cl)cc2Cl)c1CN1CCCCC1 as the molecule, how does the growth inhibition read?
Its growth inhibition is 6.34% (inactive).

With O=C(C=Cc1ccccc1Cl)Nc1ccncc1 as the molecule, how does the growth inhibition read?
The growth inhibition was -22.9% (inactive).

Which growth inhibition does the source give for CC(=NOC(=O)c1ccc(C)cc1)C(=O)c1ccc(Br)cc1 here?
The growth inhibition was 0.731% (inactive).

With N#Cc1nc(-c2ccc(OCc3ccccc3)cc2)oc1NCCCN1CCOCC1 as the molecule, how does the growth inhibition read?
Its growth inhibition is 85.2% (active).

For Cc1csc(Nc2ccc(Cl)cc2)[n+]1-c1ccc(Cl)cc1, which growth inhibition is on record?
Its growth inhibition is 94.3% (active).

Which growth inhibition does the source give for O=S(=O)(N=C(c1ccccc1Cl)N1CCOCC1)c1ccccc1 here?
The growth inhibition was -1.9% (inactive).

With CC(C)NC(=O)CC(=O)NN=Cc1c(F)cccc1Cl as the molecule, how does the growth inhibition read?
The growth inhibition was -1.54% (inactive).

Which growth inhibition does the source give for Cc1nc2c(cnn2-c2ccccc2)c(=O)n1N=Cc1ccccc1 here?
Its growth inhibition is 6.82% (inactive).

Which growth inhibition does the source give for O=C(COC(=O)C=Cc1ccccc1)Nc1cc(C(F)(F)F)ccc1N1CCOCC1 here?
The growth inhibition was -9.22% (inactive).

With CSc1sccc1C=NNC(=O)c1ccncc1 as the molecule, how does the growth inhibition read?
The growth inhibition was -0.193% (inactive).

With COC(=O)c1ccccc1-c1ccc(C=NNc2nc(N3CCCC3)nc(N3CCCC3)n2)o1 as the molecule, how does the growth inhibition read?
The growth inhibition was -8.43% (inactive).

For CC(C)(C)OC(=O)C1=C(CO)CS[C@@H]2[C@H](NC(=O)Cc3ccccc3)C(=O)N12, which growth inhibition is on record?
Its growth inhibition is 101% (active).

With CC1=NOC(=O)C1=Cc1ccc(-c2ccc(Cl)c(C(=O)O)c2)o1 as the molecule, how does the growth inhibition read?
The growth inhibition was 2.05% (inactive).

With Cc1ccc(C)c(NC(=O)c2cc(-c3cc(C)cc(C)c3O)n[nH]2)c1 as the molecule, how does the growth inhibition read?
Its growth inhibition is 99.5% (active).

For Cc1cccc(NC(=S)Nc2ccc(Cl)c(Cl)c2)c1, which growth inhibition is on record?
The growth inhibition was 98.9% (active).

Which growth inhibition does the source give for CCn1c(/C=C/c2ccc([N+](=O)[O-])o2)nc2ccccc2c1=O here?
The growth inhibition was 11.7% (inactive).

For CC(=NNc1ccc(C(F)(F)F)cn1)c1ccncc1, which growth inhibition is on record?
Its growth inhibition is 1.19% (inactive).

With O=C(CN1CCN(Cc2ccccc2)CC1)NN=Cc1ccc(Br)s1 as the molecule, how does the growth inhibition read?
The growth inhibition was -1.87% (inactive).

Which growth inhibition does the source give for Cc1ccc(NCC(=O)NN=Cc2ccc([N+](=O)[O-])o2)cc1 here?
The growth inhibition was 26.7% (inactive).

With CCc1nc(C)ccc1OCC(=O)N(CC)CC as the molecule, how does the growth inhibition read?
The growth inhibition was 2.97% (inactive).

For CC(C)CC(=O)NC(=S)Nc1cc(C(=O)O)ccc1Cl, which growth inhibition is on record?
The growth inhibition was 9.77% (inactive).

For CCCCN1C(=N)N(C(C)CN2CCCC2CN2C(N)=NCC2Cc2ccccc2)CC1C(C)CC (stereo unspecified), which growth inhibition is on record?
The growth inhibition was 2.45% (inactive).

Which growth inhibition does the source give for COc1cc(NC(=O)c2ccccc2NS(=O)(=O)c2ccc(Cl)s2)cc(OC)c1 here?
The growth inhibition was 88% (active).

For NCCCCC(C(=O)N1CCNCC1)n1cc(CCC(=O)O)nn1 (stereo unspecified), which growth inhibition is on record?
The growth inhibition was 3.28% (inactive).

Which growth inhibition does the source give for O=S(=O)(C=Cc1ccccc1)N1CCN(c2nc(-c3cccnc3)nc3ccccc23)CC1 here?
The growth inhibition was -1.02% (inactive).
